# Experimental data taken from PubChem BioAssay AID1346378 (National Center for Advancing Translational Sciences (NCATS), 2018).
# Where “and” joins values, the source holds several entries; their conditions need not be identical. Identical values can stand only once. Hit rate of the full screen: of about 420,000 compounds, about 540 (0.13%) were called active. Cut-off read from the data, not from the text of the source: active = activity change below about -50%; inconclusive = mostly about -30% to -49%; inactive = weaker than that. Many of the other results were omitted from the sample, so actives are more common in it than they were. The source holds several records for some structures; these can differ, active in one and inactive in another.
# Biological target: Phosphatidylinositol 4-kinase type 2-alpha (Homo sapiens) (UniProt Q9BTU6)
# Test: qHTS for small molecular inhibitors of PI4K2A;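 for activity change, negative = inhibition: -100% = wells without enzyme as full effect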
# Settings: purified PI4K2A, ADP-Glo luminescence, 1 h; at 76.9 µM, stronger effect = lower value
# Method in brief: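 PI4K2A activity was measured by ADP-Glo luminescence: enzyme (4 ug/mL stock) and phosphatidylinositol (1.2 mM stock) in Tris pH 7.5/MgCl2/EGTA/Triton X-100 buffer were reacted with ATP (300 microM stock) for one hour at ambient temperature.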
# Chain of Phosphatidylinositol 4-kinase type 2-alpha (Homo sapiens) (Q9BTU6 whole entry, looked up): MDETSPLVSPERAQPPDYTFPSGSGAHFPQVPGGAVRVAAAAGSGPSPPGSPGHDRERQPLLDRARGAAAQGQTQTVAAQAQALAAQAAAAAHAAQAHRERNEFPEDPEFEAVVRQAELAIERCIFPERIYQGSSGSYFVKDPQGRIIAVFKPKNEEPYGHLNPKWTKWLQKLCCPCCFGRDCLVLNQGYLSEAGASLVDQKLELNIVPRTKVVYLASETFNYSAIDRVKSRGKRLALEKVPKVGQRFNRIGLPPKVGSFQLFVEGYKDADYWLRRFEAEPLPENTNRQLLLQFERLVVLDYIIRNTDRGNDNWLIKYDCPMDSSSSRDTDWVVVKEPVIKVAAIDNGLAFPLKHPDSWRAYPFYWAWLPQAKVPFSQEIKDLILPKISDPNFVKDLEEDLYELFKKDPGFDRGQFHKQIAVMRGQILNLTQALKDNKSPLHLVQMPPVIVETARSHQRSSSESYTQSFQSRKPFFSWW
row,Compound,"activity change, negative = inhibition"
1,Nc1ncnc2c1c(I)cn2[C@@H]1C[C@H](N)[C@@H](O)[C@H]1O,-21.5% (inactive)
2,CC1(C)S[C@@H]2[C@H](N=CN3CCCCCC3)C(=O)N2[C@H]1C(=O)O,-3.84% (inactive)
3,CC(C)Oc1ccc(/C=N/NC(=O)c2nnn(-c3nonc3N)c2CN(C)C2CCCCC2)cc1,-0.0382% (inactive)
4,O=C(Nc1c(C(=O)N2CCN(c3ccc(F)cc3)CC2)oc2ccccc12)c1ccco1,-1.83% (inactive)
5,COC(=O)c1cc(NC(=O)CCS(=O)(=O)c2cc(Br)cc3c2N(C(=O)C2CC2)CC3)cc(C(=O)OC)c1,1.45% (inactive)
6,NCC[C@H](O)C(=O)N[C@@H]1C[C@H](N)[C@@H](O[C@H]2O[C@H](CN)[C@@H](O)[C@H](O)[C@@H]2O)[C@H](O)[C@@H]1O[C@H]1O[C@H](CO)[C@@H](O)[C@H](N)[C@@H]1O,inactive
7,CCc1ccc(NC(=O)c2cnc3c(-c4ccccc4)c(C)nn3c2C)cc1,0.0021% (inactive)
8,CCC(C)NC(=O)Cn1c(=O)n(-c2ccc(Cl)cc2)c(=O)c2c3c(sc21)CCCC3 (centres undefined),-10.3% (inactive)
9,CCOc1ccc(NC(=O)Cn2c(C)ccc(C#N)c2=O)cc1,1.57% (inactive)
10,COc1ccc(OC)c(NC(=O)CSc2nc3ccccc3nc2N2CCCCC2)c1,3.46% (inactive)
11,N#CCCN(C(=O)COC(=O)c1ccc2c(c1)OCCO2)c1ccccc1,3.66% (inactive)
12,Oc1ccc(Cn2cc[nH]c2=S)cc1,2.19% (inactive)
13,Cc1ccc(CNC(=O)CSc2c(C)cnc3c2c(=O)n(C)c(=O)n3C)cc1,-1.23% (inactive)
14,CCOc1ccccc1NC(=O)CN1CCN(S(=O)(=O)c2ccc(Br)cc2)CC1,-3.13% (inactive)
15,CCCn1c(=O)c2[nH]c(-c3ccc(OCC(=O)NCCN)cc3)nc2n(CCC)c1=O,-1.34% (inactive)
16,CCC(=O)N1CCc2cc(S(=O)(=O)NC(C(=O)NCCc3ccc(C)cc3)C(C)C)ccc21 (centres undefined),-3.91% (inactive)
17,CCOC(=O)c1cccc(NS(=O)(=O)c2cc(-c3cnc(C)o3)ccc2OC)c1,-9.3% (inactive)
18,CC1=C(C(=O)OCC(C)C)C(c2ccc(OCc3ccccc3)cc2)N2C(=O)CCSC2=N1 (centres undefined),5.39% (inactive)
19,O=C(CC1C(=O)N(c2ccccc2)C(=O)N1CCc1cccs1)Nc1ccc(F)cc1 (centres undefined),3.68% (inactive)
20,Cc1nonc1C(=O)N/N=C/c1ccc(O)cc1,-107% (active)
21,O=C(Cn1ccc(=O)[nH]c1=O)Nc1ccc(C(=O)O)c(O)c1,-9.18% (inactive)

row,Compound,"activity change, negative = inhibition"
1,CCC(=O)Nc1ccccc1-c1nc2ccccc2n(CC(=O)Nc2ccc(C)c(C)c2)c1=O,0.486% (inactive)
2,CCOc1ccc(N/C=C/C(=O)c2ccccc2)cc1,-50.8% (active)
3,Cc1cc(C)cc(-n2ccnc2SCC(=O)Nc2nc3ccccc3s2)c1,-3.54% (inactive)
4,COC(=O)/C=C(/C)N,-1.85% (inactive)
5,O=C1COc2ccc(C(=O)COC(=O)c3ccccc3Cl)cc2N1,1.21% (inactive)
6,O=C(CSc1cn(CC(=O)N2CCOCC2)c2ccccc12)Nc1ccccc1,-0.303% (inactive)
7,Cc1ccc(-n2ncc3c(N4CCC(C(N)=O)CC4)ncnc32)cc1,-0.0422% (inactive)
8,N#Cc1c(N2CCCCC2)nc(N)c2c(N)nc(SCC(=O)O)cc12,-59.8% (active)
9,O=C1CSC(=S)N1/N=C/c1ccc(O)c([N+](=O)[O-])c1,-62.1% (active)
10,CN[C@@H]1[C@@H](O)[C@@H](O[C@@H]2[C@H](O)[C@H](O[C@H]3OC(CN)=CC[C@H]3N)[C@@H](N)C[C@H]2N)OCC1(C)O (some centres undefined),3.62% (inactive)
11,Cc1nn2c(=O)cc(COC(=O)c3cccc(NC(=O)COc4ccccc4Cl)c3)nc2s1,3.91% (inactive)
12,C=CC1(C)CC(=O)C2(O)C(C)(O1)C(OC(C)=O)C(O)C1C(C)(C)CCC(O)C12C (centres undefined),-8.1% (inactive)
13,OCC1OC(n2cnc3c(N4CCCC4)ncnc32)C(O)C1O (centres undefined),-0.936% (inactive)
14,CC(C)(C)OC(=O)N1CCC(c2c(C(=O)Nc3ccc4c(c3)OCO4)cnn2-c2ccccc2)CC1,-3.37% (inactive)
15,CCc1ccccc1NC(=O)c1sc2nc3c(cc2c1N)CN(Cc1ccccc1)CC3,-2.17% (inactive)
16,Cc1ccc(C(=O)NCCSc2c(C)[nH]c3ccccc23)cc1C,-0.18% (inactive)
17,CCc1ccccc1NC(=O)c1ccc(F)c(S(=O)(=O)NC2CCCCCC2)c1,3.89% (inactive)
18,CCCCC12CN3CC(C)(CN(C1)C3c1ccc(O)c(OC)c1)C2=O (centres undefined),0.484% (inactive)
19,COc1ccc(-c2nc3ccccc3o2)cc1NC(=O)c1cc([N+](=O)[O-])ccc1N1CCOCC1,-1.07% (inactive)
20,Cc1ccc2ncc(C(=O)Nc3ccc(OC(F)(F)F)cc3)c(=O)n2c1,-0.27% (inactive)
21,CCc1ccc2ncc3c(-c4ccc(C)cc4)nn(CC(=O)NCc4ccccc4)c3c2c1,8.2% (inactive)

row,Compound,"activity change, negative = inhibition"
1,CN1CC[C@H](c2c(O)cc(O)c3c(=O)cc(-c4ccccc4Cl)oc23)[C@H](O)C1,-3.75% (inactive)
2,COc1cc(/C=C/C(N)=O)cc(OC)c1OC,-0.706% (inactive)
3,CC1CC2C3CCC4=CC(=O)C=C[C@]4(C)[C@@]3(F)[C@@H](O)C[C@]2(C)[C@@]1(O)C(=O)CO (some centres undefined),2.22% (inactive)
4,CCOc1ccccc1NC(=O)Cn1c(=O)n(-c2cccc(C)c2)c(=O)c2c1c1cc(OC)ccc1n2C,5.68% (inactive)
5,CCCCCn1c(=O)[nH]c2cc(C(=O)Nc3ccc(F)cc3)ccc2c1=O,3.49% (inactive)
6,COc1cc(CNC(=O)c2cc3n(n2)CCCN(Cc2cccc(F)c2)C3=O)cc(OC)c1OC,-0.346% (inactive)
7,COc1cccc(/C=N/NC(=O)C(=O)N2CCCC2)c1,-2.13% (inactive)
8,O=C(O)c1ccc(-n2cccc2)cc1O,1.97% (inactive)
9,CCOc1ccc(NC(=O)Cn2c(=O)n(CCCC(=O)NCc3ccc4c(c3)OCO4)c(=O)c3ccccc32)cc1,-1.29% (inactive)
10,COC(=O)c1cc(Cl)c(NC(C)=O)cc1OC,-2.22% (inactive)
11,CC1=NN(c2ccc(Cl)c(C(=O)O)c2)C(=O)/C1=C/c1ccc(-c2ccccc2[N+](=O)[O-])o1,-58.6% (active)
12,CCC(C(=O)Nc1cccc(-c2nc3cccnc3s2)c1C)c1ccccc1 (centres undefined),6.98% (inactive)
13,NC1CCN(O)C1=O (centres undefined),0.196% (inactive)
14,CC(C)(C)c1ccc(OCC(=O)N2CCC(c3nc4ccccc4s3)CC2)cc1,-3.91% (inactive)
15,CCOc1ccc(NC(=O)Cn2cc(C(=O)c3ccc(C)cc3)c(=O)c3cc4c(cc32)OCCO4)cc1,-5.72% (inactive)
16,COc1cccc(-c2cc(C(=O)Nc3ccc(C)cc3)[nH]n2)c1,-3.12% (inactive)
17,Cc1ccc(-c2cn3c(n2)sc2cc(C(=O)NCCCc4ccccc4)ccc23)cc1,-1.39% (inactive)
18,CCCCNC(=O)c1ccc2c(c1)NC(=O)C(C(C)C)N2 (centres undefined),-1.85% (inactive)
19,CCCCOc1ccc(CN2C(=O)C(=O)c3cc(Br)cc(C)c32)cc1OC,13% (inactive)
20,COc1cccc(C(=O)Nc2ccc(-c3cc(C(F)(F)F)nn3-c3ccccc3)cc2)c1,4.36% (inactive)
21,COc1ccc(C(=O)NCC(c2ccc(N(C)C)cc2)N2CCc3ccccc32)c(OC)c1 (centres undefined),0.413% (inactive)

row,Compound,"activity change, negative = inhibition"
1,O=c1ccc2c(-c3ccccc3S(=O)(=O)O)c3ccc(O)c(O)c3oc-2c1O,-68% (active)
2,COc1cc(C(=O)Nc2ccc(-n3c(C)nc4ccccc4c3=O)cc2)cc(OC)c1OC,6.04% (inactive)
3,O=C(OCCN1CCOCC1)c1cccnc1Nc1cccc(C(F)(F)F)c1,1.58% (inactive)
4,CN(Cc1ccccc1)C(=O)c1cn(C)c2ccc(S(=O)(=O)N(C)C3CCCCC3)cc2c1=O,2.24% (inactive)
5,CCCc1nn2c(=O)cc(COC(=O)c3ccc(NC(=O)C(C)Oc4ccccc4)cc3)nc2s1 (centres undefined),-2.75% (inactive)
6,COc1cccc(C(=O)Nc2ccc(N3CCCC3)cc2)c1,-68.3% (active)
7,COc1cccc(C(=O)NC(=O)Nc2ccc(-c3cc(C(F)(F)F)nn3-c3ccccc3)cc2)c1,-3.82% (inactive)
8,CCC(=O)Nc1cccc(-c2nc3cc(C)ccc3o2)c1,-9.07% (inactive)
9,Cc1nnc(C(=O)NC(C)(C)c2nc(C(=O)NCc3ccc(F)cc3)c(O)c(=O)n2C)o1,-1.36% (inactive)
10,C=CC(=O)Nc1ccc(Nc2ccnc(Nc3ccc(N4CCN(C)CC4)cc3)n2)cc1,-9.48% (inactive)
11,CCOc1cc(-c2nnc(SCC(=O)NC3CCCC3)nc2-c2ccc(OC)c(OCC)c2)ccc1OC,1.43% (inactive)
12,CC(C)CNc1ncnc2c1nnn2C,1.45% (inactive)
13,O=C(OC1CCOC1=O)c1ccc(-c2nc3ccccc3s2)s1 (centres undefined),-52.4% (active)
14,Nc1ccc2nc3c(=O)[nH]c(=S)[nH]c3nc2c1,-58.2% (active)
15,O=C(NC1CC(=O)N(c2ccccc2)C1)c1ccco1 (centres undefined),-1.35% (inactive)
16,CO/N=C(/C(=O)N[C@@H]1C(=O)N2C(C(=O)O)=C(Cn3nnc(C)n3)CS[C@H]12)c1csc(N)n1,-10.8% (inactive)
17,COc1ccc(/C=C/c2nc(C#N)c(NCc3ccc(F)cc3)o2)cc1OC,3.37% (inactive)
18,CN(C)c1cccc(C(=O)Nc2nc3ccc(S(=O)(=O)NC(C)(C)C)cc3s2)c1,0.225% (inactive)
19,Cc1ccc2onc(CC(=O)N3CCN(c4ccc(Cl)cc4)CC3)c2c1,2.89% (inactive)
20,O=C(Cn1c(=O)n(Cc2cccs2)c(=O)c2cccnc21)Nc1ccc(F)cc1,-2.3% (inactive)
21,O=C(Nc1ccc(C(=O)O)c(O)c1)c1ccccc1,-14.9% (inactive) and -50.4% (active)
